From PubChem BioAssay (NCATS)
Records with an inconclusive call do not appear. Calls of active or inactive are those of the source. Calls follow the shape of the dose curve; as a rule, active = well fitted curve in the direction sought with a large enough effect; inconclusive = small, poorly fitted or top-dose-only effect, or another doubt; inactive = no such curve, though single readings can be large; an effect the other way counts as inactive or inconclusive.

Assays:
[1] = target: Glutathione peroxidase 1 (Homo sapiens) (UniProt P07203); assay: Primary qHTS Assay for Inhibitors of Recombinant Selenoprotein Glutathione Peroxidase 1 (GPX1) (AID 1845191); also: nearly all actives have a fitted effect of over 65% in size
Glutathione peroxidase 1 (Homo sapiens), sequence (P07203 whole entry, looked up): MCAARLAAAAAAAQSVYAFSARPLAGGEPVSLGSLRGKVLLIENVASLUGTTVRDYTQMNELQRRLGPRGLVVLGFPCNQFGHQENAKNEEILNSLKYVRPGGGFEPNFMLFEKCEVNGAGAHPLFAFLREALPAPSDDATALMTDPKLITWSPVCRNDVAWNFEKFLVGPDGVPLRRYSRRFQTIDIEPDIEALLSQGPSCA
In short: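 GR-coupled readout: NADPH consumption tracked by fluorescence, ex 340/em 450 nm, at t=0 and after 15 min at RT. Final mix 10 nM GPX1, 1 mM GSH, 0.5 mM CHP, 0.5 mM NADPH, 100 nM GR, 0.01% BSA, following 30 min enzyme–compound preincubation.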

[2] = target: Phospholipid hydroperoxide glutathione peroxidase GPX4 (Homo sapiens) (UniProt P36969); assay: Primary qHTS Assay for Inhibitors of Recombinant Selenoprotein Glutathione Peroxidase 4 (GPX4) (AID 1845192); also: nearly all actives have a fitted effect of over 65% in size
Phospholipid hydroperoxide glutathione peroxidase GPX4 (Homo sapiens), sequence (P36969 whole entry, looked up): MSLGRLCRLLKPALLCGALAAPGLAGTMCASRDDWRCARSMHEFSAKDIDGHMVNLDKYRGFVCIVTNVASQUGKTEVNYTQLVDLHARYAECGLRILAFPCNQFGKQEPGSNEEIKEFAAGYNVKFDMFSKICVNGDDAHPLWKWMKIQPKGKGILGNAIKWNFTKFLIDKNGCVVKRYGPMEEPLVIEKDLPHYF
In short: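 Steps: GPX4 plus compound, 30 min RT; add GR/GSH/NADPH master mix; start with cumene hydroperoxide; read 340/450 nm fluorescence at 0 and 15 min. Finals were 200 nM GPX4, 1 mM GSH, 0.5 mM CHP, 0.5 mM NADPH, 100 nM GR.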

[3] = Quantitative High-Throughput drug screen in 47 multiple myeloma cell lines against the NCATS MIPE library collection: FR4_PLB cell viability assay (AID 1918924; also: nearly all actives have a fitted effect of over 35% in size; also: potency is read from the fitted curve at half-maximal effect)
In short: (§1)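 Steps: seed 500 cells per well; pin-transfer MIPE 4.0 library; incubate 48 h at 37C, 5% CO2, humidified; add CellTiter-Glo, 5 min room temperature; read luminescence.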

[4] = Quantitative High-Throughput drug screen in 47 multiple myeloma cell lines against the NCATS MIPE library collection: EJM_DSMZ cell viability assay (AID 1918926; also: nearly all actives have a fitted effect of over 30% in size; also: potency is read from the fitted curve at half-maximal effect)
In short: (§2)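 qHTS of the MIPE 4.0 collection: 500 myeloma cells/well, 48 h drug exposure at 37C in 5% CO2, then CellTiter-Glo for 5 min at room temperature before luminescence reading.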

[5] = Quantitative High-Throughput drug screen in 47 multiple myeloma cell lines against the NCATS MIPE library collection: ARP1_JJKsccF8 cell viability assay (AID 1918928; also: nearly all actives have a fitted effect of over 40% in size; also: potency is read from the fitted curve at half-maximal effect)
In short: (§3)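 500 cells/well; MIPE 4.0 library pinned in; 48 h, 37 °C, 5% CO2; CellTiter-Glo ATP luminescence. Controls: DMSO = 100% viability, medium only = 0%.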

[6] = Quantitative High-Throughput drug screen in 47 multiple myeloma cell lines against the NCATS MIPE library collection: ARD_JJKsccE7 cell viability assay (AID 1918929; also: potency is read from the fitted curve at half-maximal effect)
In short: as §2

[7] = Quantitative High-Throughput drug screen in 47 multiple myeloma cell lines against the NCATS MIPE library collection: Karpas620_DSMZ cell viability assay (AID 1918959); also: nearly all actives have a fitted effect of over 30% in size; also: potency is read from the fitted curve at half-maximal effect
In short: as §1

[8] = Quantitative High-Throughput drug screen in 47 multiple myeloma cell lines against the NCATS MIPE library collection: KMM1_JCRB cell viability assay (AID 1918960); also: nearly all actives have a fitted effect of over 30% in size; also: potency is read from the fitted curve at half-maximal effect
In short: as §3

[9] = Quantitative High-Throughput drug screen in 47 multiple myeloma cell lines against the NCATS MIPE library collection: JIM3_ECACC cell viability assay (AID 1918963; also: nearly all actives have a fitted effect of over 35% in size; also: potency is read from the fitted curve at half-maximal effect)
In short: as §1

[10] = Quantitative High-Throughput drug screen in 47 multiple myeloma cell lines against the NCATS MIPE library collection: Delta47_JCRB cell viability assay (AID 1918925; also: nearly all actives have a fitted effect of over 45% in size; also: potency is read from the fitted curve at half-maximal effect)
In short: as §2

[11] = Quantitative High-Throughput drug screen in 47 multiple myeloma cell lines against the NCATS MIPE library collection: Karpas417_ECACC cell viability assay (AID 1918961); details: Karpas417 myeloma viability, CellTiter-Glo ATP luminescence, 48 h; viability (% of DMSO): at 45.8 µM (top of the series); also: potency is read from the fitted curve at half-maximal effect
In short: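 CellTiter-Glo luminescence (ATP) after 48 h compound exposure, 37C/5% CO2; 500 cells/well; MIPE 4.0 approved/investigational drugs pinned in; DMSO = 100%, media only = 0% viability.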

[12] = Quantitative High-Throughput drug screen in 47 multiple myeloma cell lines against the NCATS MIPE library collection: KHM11_PLB cell viability assay (AID 1918962); also: nearly all actives have a fitted effect of over 35% in size; also: potency is read from the fitted curve at half-maximal effect
In short: as §1

[13] = Quantitative High-Throughput drug screen in 47 multiple myeloma cell lines against the NCATS MIPE library collection: JIM1_ECACC cell viability assay (AID 1918964; also: potency is read from the fitted curve at half-maximal effect)
In short: as §2

[14] = Quantitative High-Throughput drug screen in 47 multiple myeloma cell lines against the NCATS MIPE library collection: AMO1_DSMZ cell viability assay (AID 1918927; also: nearly all actives have a fitted effect of over 30% in size; also: potency is read from the fitted curve at half-maximal effect)
In short: as §2

[15] = target: Luciferin 4-monooxygenase (Photinus pyralis) (UniProt P08659); assay: Primary firefly luciferase (FLuc) qHTS assay for identification of artifact compounds. (AID 1845220);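 also: plate controls were DMSO vehicle for no effect and no enzyme for full effect; nearly all actives have a fitted effect of over 60% in size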
In short: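 Enzymatic FLuc inhibition assay: compounds pre-exposed to luciferin/ATP (10 uM each) for 15 min, then purified P. pyralis enzyme at 10 nM added. Read-out: luminescence at 5 min.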

[16] = Primary fluorescence-based thiol-reactive (MSTI) qHTS assay for identification of artifact compounds. (AID 1845221);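 also: thiol-reactive compounds lower the probe fluorescence signal; nearly all actives have a fitted effect of over 65% in size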
In short: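 Probe: MSTI 4 uM, PBS pH 7.4, 2% DMSO. Incubation 1 h, RT, light-protected. Readout fluorescence 525/598 nm.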

[17] = test system: Nanoluciferase (engineered Oplophorus gracilirostris luciferase); assay: Primary Nanoluciferase (NLuc) qHTS assay for identification of artifact compounds. (AID 1845222);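 also: NLuc secreted into diluted conditioned medium of S16 cells; 0% = DMSO and -100% = no enzyme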
In short: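 S16 cell supernatant NLuc, 1:55; cpds qHTS; 15 min RT dark; Nano-Glo substrate 1:100, 5 min; luminescence; Hill fit of % inhibition.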

Nc1nc(=O)n([C@H]2C[C@H](O)[C@@H](CO)O2)cc1F
inactive: Potency [1] | Potency [2] | Potency [3] | Potency [4] | Potency [6] | Potency [7]
active: Potency [5] 526 nM | Potency [8] 7.4 nM | Potency [9] 1320 nM

Cc1cnc(NC(=O)Nc2cc(Br)c(C)cc2OC[C@@H]2CNCCO2)cn1
inactive: Potency [1] | Potency [2]
active: Potency [3] 590 nM | Potency [10] 5260 nM | Potency [4] 3720 nM | Potency [5] 13200 nM | Potency [6] 1180 nM | Potency [8] 743 nM | viability (% of DMSO) [11] 73.4% | Potency [12] 20900 nM | Potency [9] 935 nM | Potency [13] 1050 nM

CC(=O)SCC(Cc1ccccc1)C(=O)NCC(=O)OCc1ccccc1 (stereo not given)
inactive: Potency [1] | Potency [2]
active: Potency [3] 18700 nM | Potency [4] 14800 nM | Potency [14] 3720 nM | Potency [5] 2350 nM | Potency [6] 8330 nM | Potency [7] 1660 nM | Potency [8] 3320 nM | Potency [12] 7430 nM | Potency [13] 2960 nM

O=C(NC1CC1)c1cccc(-c2ccc3c(NC(=O)C4CC4)n[nH]c3c2)c1
inactive: Potency [1] | Potency [2] | Potency [7]
active: Potency [3] 2090 nM | Potency [10] 7430 nM | Potency [5] 14800 nM

CCOC(=O)C=C[C@H](C[C@@H]1CCNC1=O)NC(=O)[C@@H](CC(=O)[C@@H](NC(=O)c1cc(C)on1)C(C)C)Cc1ccc(F)cc1
inactive: Potency [1] | Potency [2] | Potency [3] | Potency [10] | Potency [4] | Potency [5] | Potency [6] | Potency [7] | Potency [8] | Potency [11] | Potency [9]

C[C@H](CCC(=O)O)[C@H]1CCC2C3C[C@H](O)[C@@H]4C[C@H](O)CC[C@]4(C)C3CC[C@@]21C (stereo not given in full)
inactive: Potency [1] | Potency [2] | Potency [3] | Potency [4] | Potency [14] | Potency [5] | Potency [7] | Potency [8] | Potency [12] | Potency [13]

O=C(O)CCCCCC(=O)NN=C1CCCC1
active: viability (% of DMSO) [11] 136%
inactive: Potency [1] | Potency [2] | Potency [3] | Potency [4] | Potency [14] | Potency [5] | Potency [6] | Potency [7] | Potency [8] | Potency [9] | Potency [13]

CCCCCCCCCCCCCCCC(=O)OC[C@@H](NC(=O)C(Cl)Cl)[C@H](O)c1ccc([N+](=O)[O-])cc1
inactive: Potency [1] | Potency [2] | Potency [4] | Potency [14] | Potency [5] | Potency [6] | Potency [7] | Potency [8] | Potency [11] | Potency [9] | Potency [13]

CCNC(=O)c1cc2c(-c3cc(OCCN4CCCC4)c(Cl)cc3Cl)nc(N)nc2s1
active: Potency [3] 1480 nM | Potency [10] 1050 nM | Potency [4] 2090 nM | Potency [14] 935 nM | Potency [5] 1660 nM | Potency [6] 526 nM | Potency [7] 1050 nM | Potency [8] 590 nM | Potency [11] 590 nM | Potency [12] 590 nM | Potency [9] 935 nM | Potency [13] 469 nM
inactive: Potency [1]

N[C@H]1CN(c2c(F)cc3c(=O)c(C(=O)O)cn(C4C[C@@H]4F)c3c2Cl)CC12CC2 (stereo not given in full)
inactive: Potency [1] | Potency [15] | Potency [16] | outcome [17] | Potency [3] | Potency [10] | Potency [4] | Potency [14] | Potency [5] | Potency [6] | Potency [7] | Potency [8] | Potency [12] | Potency [9] | Potency [13]
